# From the supplement of paper PMC4466236
# In all, about 33,000 sequences were measured (“E-score (dimensionless, -0.5 to 0.5)”: median about -0.058, highest 2% from about 0.35 on). The sample holds the highest values, similar sequences and a random draw of the others, so the mix is not that of the screen.
# Tested on: MvaT
# Assay: PBM 8-mer E-score (mean of HK and ME arrays) (E-score (dimensionless, -0.5 to 0.5)); higher = stronger relative binding preference
# Experimental: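 Protein binding microarray: GST-tagged full-length MvaT (P. aeruginosa PAO1) bound to two universal double-stranded 60-mer arrays (ME and HK), each with a constant 25-mer primer and a variable 35-mer region covering all 8-mers. The 8-mer E-score (rank-based, range -0.5 to 0.5, >0.45 = specific binding) is the mean of the two arrays.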
row,Sequence,PBM 8-mer E-score
1,AATTAGTA,0.384
2,CCTATATA,0.35
3,ATATTGTC,0.346
4,CCTAATAA,0.266
5,GGATAAGA,0.0379
6,ATAGAACG,0.0944
7,GATTTGAA,0.2
8,CGCGGTGA,-0.142
9,CTGTTAAA,0.175
10,GCAATAGA,0.127
11,AATTTATA,0.46
12,CCTTATTC,0.189
13,TAATACAA,0.397
14,GTTGGGGA,-0.0857
15,AAATATTG,0.306
16,AATTAAAA,0.373
17,CTTATAAA,0.377
18,AGTAATAC,0.297
19,TAAAATCA,0.198
20,CGCGTGAA,0.0803
21,AAGTCTCT,0.0309
22,AGATCGAG,-0.129
23,ACTGTAAT,0.351
24,GTATAGTA,0.233
25,TATTATCA,0.404

row,Sequence,PBM 8-mer E-score
1,GAAATTAC,0.247
2,CATAATAA,0.334
3,AGGAATTA,0.226
4,AGAGATAA,0.144
5,CTAAGTAG,0.0522
6,ATAAGTTG,0.342
7,CGTTATAA,0.39
8,GGGACGGA,-0.273
9,GGGATATA,0.218
10,AGCATATA,0.383
11,ACCCCATA,-0.17
12,TAGCTATA,0.241
13,CACTTATA,0.326
14,CCCGGTTA,0.00633
15,CATCCAAA,0.0181
16,CAGATATA,0.237
17,ACCTGCAC,-0.11
18,ATATAATC,0.415
19,AACTAAAT,0.351
20,CTTTAAAG,0.25
21,CTTATTAA,0.362
22,CGTCTCAG,-0.227
23,CTGTCCTA,-0.112
24,ATAATTTG,0.298
25,GAAGTTTA,0.304

row,Sequence,PBM 8-mer E-score
1,GGTTAAAC,0.0681
2,AGTGATCG,-0.118
3,GCCATCGC,-0.219
4,CACTTCGC,-0.174
5,AGCTGGCC,-0.255
6,AAATTTAG,0.238
7,CACAACGA,0.0491
8,GGGGCCAA,-0.225
9,TCTAATAA,0.332
10,GATTATGC,0.148
11,AAAAGTTG,0.221
12,AAAAATTT,0.298
13,AATAAAAA,0.415
14,ATACTCAT,0.175
15,ATACAATG,0.204
16,CTATACAG,0.00215
17,CACTTGCA,-0.05
18,TGTTTTAA,0.302
19,GAAAGTTA,0.346
20,AGCACGGA,-0.111
21,GATAAAGA,0.271
22,ATAATATC,0.437
23,AACGCTTA,0.0532
24,CTACCCAC,-0.0554
25,TGATATAA,0.353

row,Sequence,PBM 8-mer E-score
1,AATAAAAT,0.388
2,CCATGTAA,0.171
3,AATATAGC,0.343
4,GCTGTAAC,0.00489
5,AATTCTGG,0.076
6,ATCTACTG,0.0718
7,GATAATCC,0.175
8,ACATCCCA,-0.00783
9,AAATAAAC,0.334
10,ACATTTTG,0.0944
11,GAGTTATC,0.0914
12,GAATATGA,0.19
13,AACTTATC,0.351
14,GGCGATAA,0.137
15,TCTCCTCA,-0.177
16,GGTCGAAC,-0.0987
17,ATACACTC,0.143
18,AGTTTTAC,0.221
19,CGTCACCA,-0.18
20,CAATATTC,0.226
21,AGAATTAT,0.315
22,ATACATAC,0.319
23,AACCGCAA,0.00741
24,GATGTATA,0.289
25,AAATAATT,0.438

row,Sequence,PBM 8-mer E-score
1,CAAACCTA,0.0792
2,GTACTATA,0.329
3,ACATAAAA,0.23
4,ATGGCCAG,-0.256
5,TCCAGGCA,-0.215
6,GCATATTA,0.278
7,CTCCCTAC,-0.109
8,GTAAGTTA,0.396
9,CCTTTATA,0.193
10,ATTTACTC,0.0973
11,ATATTATG,0.411
12,TATAATCA,0.389
13,CACATACA,0.242
14,GAATGCGA,0.0642
15,ACATATCG,0.243
16,ACATACAA,0.362
17,AACATTAT,0.34
18,AACTTACT,0.335
19,CATAATGC,0.111
20,TGTTTAAA,0.387
21,GGAATAAA,0.289
22,AACCATAT,0.254
23,ATCATCGG,-0.0977
24,CTATAGAA,0.103
25,CTCTATTA,0.267

row,Sequence,PBM 8-mer E-score
1,AAATGCCT,-0.0883
2,AGGCATCG,-0.134
3,ATAATGAT,0.275
4,AATATTTA,0.45
5,GTTTTATA,0.243
6,GGTCGCGA,-0.238
7,ATGTTTAA,0.391
8,ATAATAGG,0.291
9,CATTGTTA,0.157
10,CCTCAACC,-0.226
11,AATGTGAG,0.0855
12,CAAGCGTG,-0.266
13,TAGATATA,0.368
14,GCGTGAAC,-0.168
15,ATACGGCG,-0.11
16,GGTCTGTA,-0.219
17,CGTTGTAC,-0.0465
18,CGAATATA,0.355
19,CCCTTCAG,-0.27
20,AATATTAC,0.372
21,AATATGAT,0.345
22,ACATATTC,0.281
23,CTTCGTGC,-0.0984
24,GAACGGGA,-0.0641
25,AGACGAAC,-0.107

row,Sequence,PBM 8-mer E-score
1,CGTAAATA,0.236
2,AACATTAA,0.397
3,AAAGCCTA,0.125
4,CATATTAG,0.305
5,AGCGGTGG,-0.209
6,CATAGCGA,0.0278
7,AGATATCC,-0.0391
8,GCAGTATA,0.287
9,AACTAAAG,0.202
10,CATATTAC,0.294
11,ATATTACC,0.293
12,ACTTGGAC,0.0426
13,ATCCAGAA,0.0751
14,ATATAACG,0.406
15,AATACATA,0.324
16,CTGAATGC,-0.0524
17,CAATCAGC,-0.0173
18,ATATTAAC,0.434
19,GATAACAA,0.263
20,TAGTAACA,0.274
21,CTATGTAC,0.112
22,TGGCGACA,-0.132
